Experimental findings from PubChem BioAssay AID2284196 (EPA ToxCast) are described below.

One may read the AC50 as the concentration giving half of the maximal activity seen.

Activity calls are given as the source filed them. Rule for the calls: active = hit-call score of the fitted dose curve at least 0.9, where 1 is the maximum; inactive = score below 0.9.

The experiment deals with human Peripheral-type Benzodiazepine Receptor (PBR/TSPO) Antagonism, TSPO (gene 706) (UniProt P30536). The experiment in a line: ERF_FR_MP_hTSPO: Eurofins (ERF) Radioligand Binding LeadHunter Assay for human Peripheral-type Benzodiazepine Receptor (PBR/TSPO) Antagonism. The procedure: ERF_FR_MP_hTSPO is a biochemical, single-readout assay that uses extracted gene-proteins in a cell-free assay. Measurements were taken 0.25 hour after chemical dosing in a 96-well plate. See PBR Human Binding (Antagonist Radioligand) Assay, Cerep.ERF_FR_MP_hTSPO is an assay component calculated from the ERF_FR_MP_hTSPO assay. It is designed to measure radioligand binding using a type of binding reporter as detected by scintillation counting with radiometry technology.Data from the assay component ERF_FR_MP_hTSPO was analyzed at the assay endpoint, ERF_FR_MP_hTSPO, in the positive analysis fitting direction relative to DMSO as the negative control and baseline of activity. Using a type of binding reporter, loss-of-signal activity can be used to understand changes in binding as they relate to gene TSPO. To generalize the intended target to other relatable targets, this assay endpoint is annotated to the membrane protein intended target family, where the subfamily is mitochondrial associated translocator protein.
Sequence of human Peripheral-type Benzodiazepine Receptor (PBR/TSPO) Antagonism, TSPO (gene 706) (P30536 whole entry, looked up): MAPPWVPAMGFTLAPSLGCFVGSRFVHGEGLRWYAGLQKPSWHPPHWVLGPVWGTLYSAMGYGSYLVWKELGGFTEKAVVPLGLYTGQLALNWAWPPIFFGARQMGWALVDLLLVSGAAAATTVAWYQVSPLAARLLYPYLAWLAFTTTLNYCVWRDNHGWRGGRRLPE
Human glioblastoma U118MG cells are used to prepare peripheral benzodiazepine receptor in modified Tris-HCl buffer pH 7.4. A 100 ug aliquot is incubated with 0.2 nM [3H] PK-11195 for 15 minutes at room temprature. Non-specific binding is estimated in the presence of 10 uM PK-11195. Membranes are filtered and washed, the filters are then counted to determine [3H] […]
Take `O=C(/C=C/c1ccc(O)cc1)CC(=O)/C=C/c1ccc(O)cc1`: the half-maximal activity concentration (AC50) was 891 nM (active). As to `COc1cc(CCC(=O)CC(=O)CCc2ccc(O)c(OC)c2)ccc1O`, the compound was classed as inactive.
